Compounds with a hit are over-represented: about 0.73% of the library has one in this group of screens.
DUSP3 inh: DUSP3 (human) phosphatase inhibition; recombinant VHR phosphatase, pNPP absorbance; inhibition, % at 13.3 µM; 290,000 compounds, 0.52% hits; AID 1654; in the data active means inhibition above about 50%
BH1578 lux ind: inducers of Vibrio cholerae quorum light production without autoinducers | V. cholerae BH1578 lux reporter, luminescence, 6 h | activation, % at 18.7 µM | 350,000 compounds, 0.16% hits; in the data active means activation mostly above about 9.7%, no sharp cut-off
BioA inh: BioA (M. tuberculosis) enzyme inhibition. AID 602481. 360,000 compounds, 0.096% hits. purified M. tuberculosis BioA enzyme, plate reader. inhibition, % at 9.99 µM; in the data active means inhibition above about 40%
Yp Topo-I inh: Y. pestis Topo-I inhibition via cleavage products; Y. pestis Topo-I cleavage product accumulation, plate reader; 360,000 compounds, 0.064% hits; AID 504884; activity, % at 10 µM; in the data active means activity above about 50%, passing the limit was not always enough
TcdB inh: blocks C. difficile toxin B glycohydrolase activity; P18177; TcdB glycohydrolase enzymatic assay, plate reader; inhibition, % at 9.99 µM; 350,000 compounds, 0.24% hits; AID 652162; in the data active means inhibition above about 10%
Each line names hits and unclear results; the compound was inactive in the other large screens.

O=C(C[C@H]1CC[C@@H](NC(=O)c2ccncc2)[C@H](CO)O1)NCC1CC1	none (no result: DUSP3 inh, BH1578 lux ind, Yp Topo-I inh)
Cc1ccc(C(=O)c2sc3c(c2N)c(=O)[nH]c(=O)n3CCc2ccccc2)cc1	Yp Topo-I inh 160.4 (no result: BioA inh, TcdB inh)
C[C@@H]1CN([C@H](C)CO)C(=O)c2cccc(NC(=O)NC3CCCCC3)c2O[C@@H]1CN(C)C	none (no result: DUSP3 inh, BH1578 lux ind, Yp Topo-I inh)
CCC(=O)Nc1ccc2c(c1)OC[C@H](C)N(C(=O)CN(C)C)C[C@@H](C)[C@@H](OC)CN(C)C2=O	none (no result: DUSP3 inh, BH1578 lux ind, Yp Topo-I inh)
S=C(NCCN1CCOCC1)N/N=C/c1cccs1	none (no result: DUSP3 inh, BioA inh)
CSc1cccc(CN2CCC(CCC(=O)NC3CC3)CC2)c1	DUSP3 inh 51.3
Cc1ccccc1-c1nc(P(=O)(c2ccccc2)c2ccccc2)c(N2CCOCC2)o1	Yp Topo-I inh 53 (no result: BioA inh)
Cc1ccc(OCC(=O)NCCC2=CCCCC2)cc1	none (no result: TcdB inh)
CCc1ccc(N(C(=O)CNC(=O)c2ccco2)C(C(=O)NCC2CCCO2)c2ccccc2)cc1 (stereo not drawn)	none (no result: BioA inh)
O=C(O)c1ccccc1C(=O)c1ccc2c(c1)N(Cc1cccc(F)c1)C(=O)CO2	TcdB inh 21.4 (no result: BioA inh)
CCC(=O)N[C@@H]1CC[C@H](CC(=O)NCc2ccccc2F)O[C@H]1CO	none (no result: DUSP3 inh, BH1578 lux ind, Yp Topo-I inh)
O=C(C1CCN(S(=O)(=O)c2cccc3cccnc23)CC1)N1CCc2ccccc21	DUSP3 inh 55 (no result: TcdB inh)
O=C(O)c1ccc(C(=O)Nc2cccc3ccccc23)c(C(=O)O)c1	BH1578 lux ind 225
COc1ccc(CCN2CCCC(CN(C)Cc3cc(OC)ccc3OC)C2)cc1 (stereo not drawn)	none
CCCc1cc(-c2n[nH]c(C(=O)OCC)c2-c2cscn2)c(O)cc1O	TcdB inh 21.5
C/C(=N\Nc1cc(N2CCOCC2)ncn1)c1ccc(O)cc1	TcdB inh 28
Cc1ccc(O)c(Nc2c3ccccc3nc3ccccc23)c1	DUSP3 inh 52
CCOCCCNC(=O)c1cc2cc3cc(OC)ccc3nc2o1	DUSP3 inh 53
CCCCNC(=O)c1nn2c(C(F)(F)F)cc(-c3ccccc3)nc2c1Br	none
Cc1nc2ccccc2n1CC(O)Cn1c2ccccc2c2ccccc21 (stereo not drawn)	none
CCN1CCN(C(=O)COc2ccc(S(=O)(=O)N3CCOCC3)cc2C)CC1	DUSP3 inh 54
O=C(NN=Cc1ccc(F)cc1)c1ccccc1NS(=O)(=O)c1cccs1	none (no result: DUSP3 inh)
CSCC[C@@H](C(=O)Nc1ccc2c(c1)OCCO2)N1Cc2ccccc2C1=O	none (no result: BH1578 lux ind)
O=C(Cc1c(C(=O)O)[nH]c2ccc(Cl)cc12)Nc1ccc2c(c1)OCCO2	DUSP3 inh 52 (no result: TcdB inh)
O=C(CNC(=O)c1ccccc1)NCCc1ccc(O)c(O)c1	DUSP3 inh 59
COc1ccc(C(=O)Cn2cnc3ccccc3c2=O)cc1	DUSP3 inh 55
Cc1ccc(S(=O)(=O)Nc2ccc3c(c2)CC(=O)N([C@@H](C)CO)C[C@H](C)[C@H](CN(C)S(=O)(=O)c2ccccc2)O3)cc1	none (no result: DUSP3 inh, BH1578 lux ind, Yp Topo-I inh, TcdB inh)
COc1ccc(NC(=O)N(C)C[C@@H]2Oc3ccc(NC(=O)Cn4cnnn4)cc3C(=O)N([C@@H](C)CO)C[C@@H]2C)cc1	none (no result: DUSP3 inh, BH1578 lux ind, Yp Topo-I inh)
N#Cc1ccc(-c2ccc3c(c2)[C@@H]2[C@@H](CCN2S(=O)(=O)c2cccc(F)c2)[C@@H](CO)N3)cc1	none (no result: DUSP3 inh, BH1578 lux ind, Yp Topo-I inh)
O=C(C1CCC(CNS(=O)(=O)c2cccc3cccnc23)CC1)N1CCc2ccccc21 (stereo not drawn)	DUSP3 inh 54
C[C@H](CO)N1C[C@H](C)[C@H](CN(C)C(=O)Nc2ccc(F)cc2)Oc2ncc(-c3ccc(C#N)cc3)cc2C1=O	none (no result: DUSP3 inh, BH1578 lux ind, Yp Topo-I inh)
CCn1nc(NC(=O)C(C)C)c2cc3cccc(C)c3nc21	DUSP3 inh 56.0
CCC(C)NC(=O)c1ccc2c(c1)N(Cc1ccccc1)C(=O)CS2 (stereo not drawn)	none (no result: BioA inh)
COc1ccc(/C=N/n2c(-c3cc(C)[nH]n3)n[nH]c2=S)cc1OC	TcdB inh 11
Cc1nn(Cc2c(F)cccc2Cl)c(C)c1NC(=O)C1CC1	DUSP3 inh 51 (no result: BioA inh, TcdB inh)
O=C(C1CCCN1S(=O)(=O)c1cccc2cccnc12)N1CCc2ccccc21 (stereo not drawn)	none
O=C(Nc1cccc(C(=O)O)c1)Nc1cccc2ccccc12	none
S=c1[nH]c(-c2ccccc2)cs1	TcdB inh 17.3 (no result: BioA inh)
CCn1c(SCC(=O)Nc2ccc(C(C)=O)cc2)nc2nc3c(cc2c1=O)CCCC3	none (no result: TcdB inh)
O=C(NCc1ccccn1)[C@@H]1[C@@H](CO)[C@@H]2Cn3c(cccc3=O)[C@@H]2N1CCc1ccccc1	none (no result: DUSP3 inh, BH1578 lux ind, Yp Topo-I inh)
CC[C@H](C)[C@H]1CNC(=S)N1CC1CCN(CCCC2CCCC2)CC1	TcdB inh 13 (no result: DUSP3 inh)
CC(C)NC(=O)Nc1ccc2c(c1)C(=O)N([C@H](C)CO)C[C@H](C)[C@@H](CN(C)Cc1ccc(-c3ccccc3)cc1)O2	none (no result: DUSP3 inh, BH1578 lux ind, Yp Topo-I inh)
CN1/C(=C/C=C/c2n(C)c3cc([N+](=O)[O-])c([N+](=O)[O-])cc3[n+]2C)C(C)(C)c2ccccc21	TcdB inh 12 (no result: DUSP3 inh)
COc1ccc(NC(=O)CN2C(=O)S/C(=C/c3cccn3-c3ccc(C(=O)O)cc3)C2=O)cc1	DUSP3 inh 57.1
Cn1c(=O)oc2cc(S(=O)(=O)NCc3ccc(Cl)cc3)ccc21	none
CCc1ccc(Nc2n[n+](-c3ccccc3)c(-c3ccc(SC)cc3)s2)cc1	none
O=c1c2cc(Br)ccc2nc(-c2ccc(Cl)cc2)n1O	DUSP3 inh 52
O=C(NC1CCSC1=O)c1ccc(Cl)cc1 (stereo not drawn)	DUSP3 inh 52 (no result: BioA inh)
COc1ccc(C(=O)NCCNC(=O)c2cnccn2)cc1OC	DUSP3 inh 52
O=C(NCCCn1ccnc1)c1ccc(Br)cc1	none
COc1ccc(NC(=O)/C(=C\c2ccc(F)cc2)NC(=O)c2ccco2)cc1	DUSP3 inh 56.2
COc1ccc(-n2c(SCC(=O)Nc3cc(C)on3)nc3c(c2=O)SCC3)cc1OC	DUSP3 inh 57
COc1ccc(-n2c(SCC(=O)Nc3cc(C)on3)nc3c(c2=O)SCC3)cc1	none
O=C(c1cnccn1)N1CC(=O)N2[C@H](CO)[C@H](c3ccc(C#CCc4ccccc4)cc3)[C@@H]2C1	none (no result: DUSP3 inh, BH1578 lux ind, BioA inh, Yp Topo-I inh)
COc1cc(/C=C/C(=O)c2ccc([N+](=O)[O-])o2)ccc1O	TcdB inh 12 (no result: DUSP3 inh)
Cc1noc(C)c1S(=O)(=O)Nc1ccc2c(c1)C(=O)N([C@@H](C)CO)C[C@H](C)[C@H](CN(C)S(=O)(=O)c1ccc(F)cc1)OCCCC[C@H](C)O2	none (no result: DUSP3 inh, BH1578 lux ind, Yp Topo-I inh)
Cc1sc2ncn(CC(=O)NCCCN3CCC(C)CC3)c(=O)c2c1S(=O)(=O)N1CCC(C)CC1	DUSP3 inh 60 (no result: BioA inh)
C[C@@H]1CN([C@@H](C)CO)S(=O)(=O)c2ccc(C#C[C@@H](C)O)cc2O[C@@H]1CN(C)Cc1ccc(-c2ccccc2)cc1	none (no result: DUSP3 inh, BH1578 lux ind, Yp Topo-I inh)
CC(C)OC(=O)C(=O)NNc1ccccc1	TcdB inh 14.8
CC(=O)Nc1cc2c3c(c1)CCN3C(=O)CC2	DUSP3 inh 56
